Results from PubChem BioAssay AID488969 (Vanderbilt High Throughput Screening Facility, 2010).
The full ranking holds about 110,000 compounds; the median of “z-score” is about -0.1, and the highest 2% start at about 2. For the sample, the highest values were picked, then their nearest neighbours and some compounds at random. Activity calls are given as the source filed them.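 How the source made its calls: active means z-score in the third read window above 3 or below -3; inactive means the rest.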

Biological target: Metabotropic glutamate receptor 8 (Rattus norvegicus) (UniProt P70579)
Test: rat mGluR8 modulators via GIRK flux, primary screen, cell-based, thallium flux, HTS (AID 488969)
Conditions: HEK293 rat mGluR8, GIRK (G protein-gated inwardly rectifying potassium channel) thallium flux, FluoZin2; at 10 µM; stronger effect = higher value; submaximal glutamate (EC20) added with thallium

Metabotropic glutamate receptor 8 (Rattus norvegicus), sequence (P70579 whole entry, looked up): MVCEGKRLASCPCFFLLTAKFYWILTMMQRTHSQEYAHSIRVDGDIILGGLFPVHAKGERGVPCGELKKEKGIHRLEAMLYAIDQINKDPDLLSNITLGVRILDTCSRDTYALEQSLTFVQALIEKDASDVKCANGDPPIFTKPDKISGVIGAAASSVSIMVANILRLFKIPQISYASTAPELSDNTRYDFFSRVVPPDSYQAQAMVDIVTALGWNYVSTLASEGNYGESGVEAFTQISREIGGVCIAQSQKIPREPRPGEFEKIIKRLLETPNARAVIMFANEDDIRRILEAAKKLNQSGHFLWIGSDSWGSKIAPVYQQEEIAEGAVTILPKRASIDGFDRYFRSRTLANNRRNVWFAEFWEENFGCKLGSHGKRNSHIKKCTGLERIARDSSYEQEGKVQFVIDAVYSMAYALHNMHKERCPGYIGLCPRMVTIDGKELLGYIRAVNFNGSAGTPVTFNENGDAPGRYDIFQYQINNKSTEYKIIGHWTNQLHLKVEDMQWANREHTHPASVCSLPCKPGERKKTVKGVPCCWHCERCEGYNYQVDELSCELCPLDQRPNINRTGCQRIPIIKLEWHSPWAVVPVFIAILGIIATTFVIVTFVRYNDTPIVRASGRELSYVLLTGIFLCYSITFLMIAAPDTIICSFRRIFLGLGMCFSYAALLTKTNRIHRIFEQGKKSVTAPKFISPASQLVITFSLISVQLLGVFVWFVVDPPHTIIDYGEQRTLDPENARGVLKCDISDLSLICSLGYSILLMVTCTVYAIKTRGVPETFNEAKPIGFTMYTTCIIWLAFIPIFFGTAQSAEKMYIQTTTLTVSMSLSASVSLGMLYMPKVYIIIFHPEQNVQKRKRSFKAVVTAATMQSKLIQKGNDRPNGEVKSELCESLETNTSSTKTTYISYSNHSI

Compound | z-score
COC(=O)c1ccccc1NC(=S)NC(=O)COc1ccc(C)cc1 | 2.28
Cc1cc(C)cc(C(=O)OCC(=O)Nc2cccc(S(=O)(=O)NC3=NCCCCC3)c2)c1 | 0.0544
O=C(Nc1nc2c(s1)CCCC2)Oc1ccccc1 | -0.198
CCn1ncc(Cl)c1C(=O)Nc1ccncc1 | -0.171
C/C(=N\NC(=O)c1ccccc1C)c1cccc([N+](=O)[O-])c1 | -0.192
COC(=O)c1[nH]c2ccc(C)cc2c1NC(=O)CCN1CCN(Cc2ccc3c(c2)OCO3)CC1 | 9.23 (active)
O=C(CC(=O)c1ccccc1O)c1cccc(F)c1 | 3.63 (active)
O=C(NC(=S)Nc1ccccc1N1CCOCC1)c1ccc([N+](=O)[O-])cc1 | 0.377
CCOC(=O)c1[nH]c(C)c(C(=O)NC2CCCCC2)c1C | 3.27 (active)
COc1ccc(S(=O)(=O)N2CCC(CN3C(=O)c4cccc5cccc(c45)C3=O)CC2)cc1 | -0.138
CCSc1nnc(NC(=O)CCc2ccccc2)s1 | -0.278
O=S(=O)(Nc1nc(-c2sccc2Cl)cs1)c1cc(Cl)ccc1Cl | 3.41 (active)
O=C(NC(=S)NCC1CCCO1)c1ccc([N+](=O)[O-])cc1 (stereo not given) | -0.067
CCOC(=O)c1ccc(NC(=O)CSc2nnc(-c3cccs3)n2C)cc1 | -0.387
CCC1(C)Cc2c(sc3c2c(=O)n(-c2ccccc2)c(=O)n3C)CO1 (stereo not given) | -0.673
COC(=O)c1sccc1NC(=O)CN(C)NS(=O)(=O)c1ccc(Cl)cc1 | -0.811
Cc1ccc(NC(=O)COC(=O)C2CCC(=O)N2)c(S(=O)(=O)N2CCOCC2)c1 (stereo not given) | -0.196
Cc1ccc(OCc2nnc(SCC(=O)c3cccs3)n2-c2ccccc2)cc1C | 0.316
COc1ccc(NC(=O)CSc2nc3ccccc3c(=O)n2CCCN2CCCCC2)c(OC)c1 | 3.69 (active)
Cc1ccc(-c2nnn(CC(=O)NC3CCN(Cc4ccccc4)CC3)n2)cc1 | 0.381
Cc1ccc(-c2cn(-c3ccccc3)c(SCC(N)=O)n2)cc1C | -1.06
CC1(C)NC(=O)N(CC(O)CN2CCCCC2)C1=O (stereo not given) | 0.323
c1nc(N2CCOCC2)c2c3c(sc2n1)CCCC3 | -0.441
CCOC(=O)C1C(=O)C=C(/C=C/c2ccccc2)CC1c1ccc(Cl)cc1 (stereo not given) | -0.123
Cn1cccc1/C=N/n1c(-c2ccc(Cl)cc2)n[nH]c1=S | 1.03

Compound | z-score
O=C(Cc1cccs1)Nc1nnc(Cc2ccccc2)s1 | -0.0843
Cc1ccccc1OCC(O)Cn1c(=N)n(CCN2CCOCC2)c2ccccc21 (stereo not given) | 1.12
COc1ccc(OCC(=O)Nc2cc3oc4ccccc4c3cc2OC)cc1 | -0.347
Cc1nc(=S)c2ccccc2[nH]1 | 1.49
CCCCCc1nnc(NC(=O)Cc2cccs2)s1 | 12.3 (active)
CCCCc1ccc(-c2csc(/C(C#N)=C/c3ccco3)n2)cc1 | -0.275
Nc1c(C(=O)N2CCCCC2)sc(=S)n1-c1ccccc1 | -0.163
CN(C)c1ccc(C(=O)Nc2nc3c(s2)CCCC3)cc1 | 0.874
O=C(Oc1cccc2c(OC(=O)N3CCCC3)cccc12)N1CCCC1 | -0.117
N#CCc1ccc(C(=O)c2ccccc2)s1 | -0.167
Cc1ccc(NC(=O)c2cc(N3C(=O)C=CC3=O)ccc2Cl)cc1C | -0.0892
CCCCn1c(N)c(C(=S)NC(=O)CC(C)C)c(=O)n(C)c1=O | 3.59 (active)
C=C(C)COc1ccc(-c2[nH]ncc2-c2ccccc2OC)c(O)c1 | 0.603
Cc1c(C#N)c2ncn(Cc3ccccn3)c(=O)c2n1-c1ccccc1 | -0.89
COC(=O)c1ccc(/C=N/NC(=O)CC(=O)NCC(C)C)cc1 | -0.0626
CON(C)c1nc(OCCNC(=O)COc2ccc(Cl)cc2C)nc(N(C)C)n1 | 0.98
COc1ccc(C(CC(=O)O)NC(=O)c2sc3ccccc3c2Cl)cc1 (stereo not given) | -0.476
Cc1ccc2nc(SC(C(=O)Nc3ccc(F)cc3)c3ccccc3)[nH]c2c1 (stereo not given) | -0.117
COc1cccc(C(=O)N2CCN(S(=O)(=O)Cc3ccccc3)CC2)c1OC | 1.15
Cn1nnnc1SCc1nnc(-c2ccc(Cl)cc2)o1 | 2.68
CN(C)CCn1c(NC(=O)c2ccc(Cl)cc2)nc2ccccc21 | 0.381
O=C(NCc1ccccc1Cl)c1ccccc1Oc1ccccc1 | -0.412
CCCCN(C)CCNC(=O)Cn1ncc2c(=O)oc3ccc(C)cc3c21 | -0.464
COc1cc(CNCCO)cc(Br)c1OCc1ccccc1Cl | 1.32
CCOC(=O)C1C(=O)Nc2nc3ccccc3n2C1C(C)C (stereo not given) | -0.438

Compound | z-score
CCCOc1ccc(N2C(=O)CC(N3CCN(c4nc5ccccc5s4)CC3)C2=O)cc1 (stereo not given) | 0.835
O=C(c1ccccc1)N(Cc1ccc(F)cc1)C1CCS(=O)(=O)C1 (stereo not given) | -0.0413
O=C(CN1CCN(Cc2ccccc2)CC1)Nc1cccc(C(F)(F)F)c1 | 7.94 (active)
CCc1nnc(NC(=O)CSc2nnc(-c3ccccc3O)n2CC)s1 | -0.195
Cc1cc(C)cc(N(CC(=O)O)S(=O)(=O)c2c(C)noc2C)c1 | -0.132
Clc1ccc(Oc2cnc3ccccc3n2)cc1 | -0.22
COc1ccc(C2c3c(ncn(Cc4ccco4)c3=N)Oc3ccc4ccccc4c32)cc1 (stereo not given) | -0.169
CC(=O)c1ccc(OCCCC(=O)Nc2ccc(C)c(S(=O)(=O)N(C)C)c2)cc1 | 0.136
CCOc1cc(/C=N/NC(=O)CNc2ccc(C)cc2)ccc1OC(=O)c1ccccc1 | 0.0308
CC12CCC(C(=O)N(CSC(=S)N/N=C\c3ccccc3)C1=O)C2(C)C (stereo not given) | 16.4 (active)
Cc1ccc(S(=O)(=O)NCCCN(C)C)cc1 | 2.95
O=C(Cc1cccs1)Nc1nc2c(ccc3ccccc32)s1 | 0.34
S=c1[nH]nc(-c2ccco2)n1/N=C/c1ccc(Cl)c(Cl)c1 | 1.59
COc1ccc(C/C(C)=N/NC(=S)Nc2ccc(C(C)C)cc2)cc1 | 0.256
Cc1ccc(/C=C2/CCc3c([nH]c4ccccc34)C2=O)cc1 | 0.107
CCOc1ccccc1NC(=O)CN(C)S(=O)(=O)c1cccc2nsnc12 | -0.173
Cc1ccc(N2CC(C(=O)Nc3ccncc3)CC2=O)cc1 (stereo not given) | -0.196
O=Cc1ccc(OC(=O)c2cc(Cl)nc3ccccc23)cc1 | -0.764
Cc1cc(C)nc(N2CCCC(C(=O)NCCc3ccc(F)cc3)C2)n1 (stereo not given) | 3.52 (active)
CC(=O)N1CCN(CC(=O)Nc2ccc(Cl)c(S(=O)(=O)N(C)C)c2)CC1 | -0.0302
C=CCn1c(SCC)nc2sc3c(c2c1=O)CCc1ccccc1-3 | 0.571
Cc1ccccc1C(=O)NNC(=O)Cc1ccccc1 | -0.146
CN(C(=O)c1ccccc1Cl)C1CCCCC1 | 0.549
S=c1[nH]nc(-c2ccccn2)n1/N=C/c1ccccc1 | -0.194
O=C(NCC(=O)N(Cc1ccco1)C(C(=O)NC1CCCC1)c1cccnc1)c1ccco1 (stereo not given) | 2.19
